# Measurements as given in PubChem BioAssay (NCATS).
# Records with an inconclusive call do not appear. Active and inactive are the calls of the source. The call rests on the fitted dose curve; in most records, active means well fitted curve in the direction sought with a large enough effect; inconclusive means small, poorly fitted or top-dose-only effect, or another doubt; inactive means no such curve, though single readings can be large; an effect the other way counts as inactive or inconclusive.
# Key:
# [1] = Quantitative High-Throughput drug screen in 47 multiple myeloma cell lines against the NCATS MIPE library collection: KHM11_PLB cell viability assay (AID 1918962); further: nearly all actives have a fitted effect of over 35% in size
# In short: (§1)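 Viability readout: CellTiter-Glo luminescence following 5 min room-temperature incubation with reagent. Prior exposure: 48 h, 37C, humidified 5% CO2, 500 cells per well.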
# [2] = Quantitative High-Throughput drug screen in 47 multiple myeloma cell lines against the NCATS MIPE library collection: JIM3_ECACC cell viability assay (AID 1918963; further: nearly all actives have a fitted effect of over 35% in size)
# In short: as §1
# [3] = Quantitative High-Throughput drug screen in 47 multiple myeloma cell lines against the NCATS MIPE library collection: JIM1_ECACC cell viability assay (AID 1918964)
# In short: (§2)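 qHTS of the MIPE 4.0 collection: 500 myeloma cells/well, 48 h drug exposure at 37C in 5% CO2, then CellTiter-Glo for 5 min at room temperature before luminescence reading.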
# [4] = Quantitative High-Throughput drug screen in 47 multiple myeloma cell lines against the NCATS MIPE library collection: INA6_PLB cell viability assay (AID 1918965; further: nearly all actives have a fitted effect of over 55% in size)
# In short: (§3)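 Approved and investigational drugs from MIPE 4.0 were added by pin tool to 500 cells per well. After 48 hours at 37C, ATP-based CellTiter-Glo luminescence indicated remaining viability.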
# [5] = Quantitative High-Throughput drug screen in 47 multiple myeloma cell lines against the NCATS MIPE library collection: Karpas417_ECACC cell viability assay (AID 1918961); conditions: Karpas417 myeloma viability, CellTiter-Glo ATP luminescence, 48 h; viability (% of DMSO): at 45.8 µM (top of the series);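 on viability (% of DMSO): 100% = DMSO only wells and 0% = media only wells without cells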
# In short: as §3
# [6] = Quantitative High-Throughput drug screen in 47 multiple myeloma cell lines against the NCATS MIPE library collection: H1112_PLB cell viability assay (AID 1918967; further: nearly all actives have a fitted effect of over 30% in size)
# In short: as §2
# [7] = Quantitative High-Throughput drug screen in 47 multiple myeloma cell lines against the NCATS MIPE library collection: Karpas25_ECACC cell viability assay (AID 1918968; further: nearly all actives have a fitted effect of over 35% in size)
# In short: as §2
# [8] = Quantitative High-Throughput drug screen in 47 multiple myeloma cell lines against the NCATS MIPE library collection: KMS12BM_JCRB cell viability assay (AID 1918971); further: nearly all actives have a fitted effect of over 35% in size
# In short: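 Steps: seed 500 cells per well; pin-transfer MIPE 4.0 library; incubate 48 h at 37C, 5% CO2, humidified; add CellTiter-Glo, 5 min room temperature; read luminescence.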
# [9] = Quantitative High-Throughput drug screen in 47 multiple myeloma cell lines against the NCATS MIPE library collection: JJN3_DSMZ cell viability assay (AID 1918966; further: nearly all actives have a fitted effect of over 50% in size)
# In short: as §2
# [10] = Quantitative High-Throughput drug screen in 47 multiple myeloma cell lines against the NCATS MIPE library collection: KMS27_JCRB cell viability assay (AID 1918970); further: nearly all actives have a fitted effect of over 30% in size;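 on viability (% of DMSO): 100% = DMSO-only wells and 0% = media-only wells without cells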
# In short: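 Viability inhibition screen, 48 h compound exposure, luminescent ATP read-out.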
# Potency means the concentration at half of the fitted maximal effect.
SMILES,Potency [1],Potency [2],Potency [3],Potency [4],Potency [5],Potency [6],Potency [7],Potency [8],Potency [9],Potency [10],viability (% of DMSO) [5]
Clc1cccc(-c2nnnn2Cc2cccnc2)c1Cl,inactive,inactive,inactive,inactive,,,,,,,
C[C@]1(CO)CN(c2cc(C(=O)Nc3ccc4c(c3)-c3c(c(C(N)=O)nn3-c3ccc(F)cc3)CC4)c(Cl)cn2)C[C@@]1(C)CO,4.18 µM (active),,,2.64 µM (active),2.64 µM (active),11.8 µM (active),14.8 µM (active),16.6 µM (active),,,
O=C(Nc1cc(C(F)(F)F)cc(C(F)(F)F)c1)c1cc(Cl)ccc1O,1.48 µM (active),,1.05 µM (active),1.66 µM (active),0.59 µM (active),1.87 µM (active),0.372 µM (active),0.833 µM (active),1.87 µM (active),0.833 µM (active),
NC(=O)Nc1cc(-c2cccc(F)c2)sc1C(=O)N[C@H]1CCCNC1,0.0743 µM (active),0.469 µM (active),,0.059 µM (active),0.0833 µM (active),1.48 µM (active),0.59 µM (active),0.662 µM (active),1.32 µM (active),,
Cn1c2cc(S(C)=O)sc2c2cnn(Cc3cccc(N)c3)c(=O)c21 (configuration not stated),,inactive,inactive,,inactive,inactive,inactive,,inactive,,
COc1cc2c(Nc3ccc(NC(=O)c4ccccc4)cc3)ncnc2cc1OCCCN1CCOCC1,8.33 µM (active),,inactive,11.8 µM (active),,,,,,,112% (active)
CNC(=O)c1ccc(-c2cnc3ncc(Cc4ccc5ncccc5c4)n3n2)cc1F,inactive,inactive,,,,,,,,,
COc1cc(C(=O)N2CCC(N3CCN(C)CC3)CC2)ccc1Nc1ncc2c(n1)N(C)c1ccccc1C(=O)N2C,7.43 µM (active),14.8 µM (active),,0.935 µM (active),2.09 µM (active),,11.8 µM (active),1.87 µM (active),,,
CC(C)(O)c1cc2nc(-c3cnc(N)nc3)nc(N3CCOCC3)c2s1,,,,0.743 µM (active),0.0148 µM (active),0.418 µM (active),0.0296 µM (active),0.0833 µM (active),0.059 µM (active),,
CCn1cc(-c2ccnc3[nH]c(-c4cccc(CN(C)C)c4)cc23)c(-c2ccc(NC(=O)N(C)C)cc2)n1,3.32 µM (active),5.26 µM (active),,,1.87 µM (active),14.8 µM (active),4.18 µM (active),13.2 µM (active),,,
CC(=O)OCCN1C(=O)c2c(C)nc3ccc(S(=O)(=O)N4CCOCC4)cc3c2C1=O,,inactive,inactive,inactive,,,inactive,inactive,,,109% (active)
CN1CCN(Cc2ccc(NC(=O)Nc3ccc(Oc4cc(NC(=O)C5CC5)ncn4)cc3)cc2C(F)(F)F)CC1,0.132 µM (active),0.148 µM (active),,0.132 µM (active),inactive,0.148 µM (active),0.118 µM (active),0.469 µM (active),0.264 µM (active),,
CCCCOc1c(C(=O)c2c(F)cc(C)cc2F)cnc2n[nH]cc12,3.72 µM (active),,2.96 µM (active),4.18 µM (active),2.35 µM (active),4.69 µM (active),4.69 µM (active),5.26 µM (active),,3.72 µM (active),
Cc1cc(Nc2cc(NC(=O)c3c(Cl)cccc3Cl)ccn2)nc(N)n1,8.33 µM (active),0.469 µM (active),,0.935 µM (active),2.64 µM (active),1.05 µM (active),,18.7 µM (active),0.743 µM (active),0.264 µM (active),
COc1cc2nccc(Oc3ccc(NC(=O)C4(C(=O)Nc5ccc(F)cc5)CC4)cc3)c2cc1OC,,,,,inactive,11.8 µM (active),5.26 µM (active),11.8 µM (active),1.66 µM (active),4.69 µM (active),
O=C(Nc1nc2cccc(-c3ccc(CN4CCS(=O)(=O)CC4)cc3)n2n1)C1CC1,13.2 µM (active),18.7 µM (active),5.9 µM (active),3.32 µM (active),,23.5 µM (active),16.6 µM (active),,7.43 µM (active),,
C[C@]12CC[C@H](O)CC1=CCC1C2CC[C@]2(C)C(n3cnc4ccccc43)=CCC12 (some centres not stated),,,,,,inactive,,18.7 µM (active),,inactive,109% (active)
CC(C)(C)NC(=O)[C@H]1CN(Cc2cccnc2)CCN1C[C@@H](O)C[C@@H](Cc1ccccc1)C(=O)N[C@H]1c2ccccc2C[C@H]1O,,5.26 µM (active),inactive,20.9 µM (active),inactive,,4.18 µM (active),,,,
Fc1cc(-c2cccc3ncc(-c4cnn(C5CCNCC5)c4)nc23)cc(F)c1CN1CCOCC1,6.62 µM (active),16.6 µM (active),,4.18 µM (active),0.418 µM (active),23.5 µM (active),7.43 µM (active),18.7 µM (active),16.6 µM (active),,
NC(=O)c1cccc2cn(-c3ccc([C@@H]4CCCNC4)cc3)nc12,,,,14.8 µM (active),,20.9 µM (active),inactive,,,inactive,72.2% (active)
